Records with an inconclusive call do not appear. Active and inactive are the calls of the source. Unless noted, calls follow the shape of the dose curve; as a rule, active = well fitted curve in either direction with a large enough effect (not every such curve was filed as active); inconclusive = small, poorly fitted or top-dose-only effect, or another doubt; inactive = flat fitted curve, though single readings scatter.
Key:
[1] = target: Lysosomal acid glucosylceramidase (Homo sapiens) (UniProt P04062); assay: Glucocerebrosidase-p2 (AID 348; in the data active = potency below about 10 µM; also: potency is read from the fitted curve at half-maximal effect); details: purified GBA, blue fluorogenic substrate, 40 min
Lysosomal acid glucosylceramidase (Homo sapiens), sequence (P04062 whole entry, looked up): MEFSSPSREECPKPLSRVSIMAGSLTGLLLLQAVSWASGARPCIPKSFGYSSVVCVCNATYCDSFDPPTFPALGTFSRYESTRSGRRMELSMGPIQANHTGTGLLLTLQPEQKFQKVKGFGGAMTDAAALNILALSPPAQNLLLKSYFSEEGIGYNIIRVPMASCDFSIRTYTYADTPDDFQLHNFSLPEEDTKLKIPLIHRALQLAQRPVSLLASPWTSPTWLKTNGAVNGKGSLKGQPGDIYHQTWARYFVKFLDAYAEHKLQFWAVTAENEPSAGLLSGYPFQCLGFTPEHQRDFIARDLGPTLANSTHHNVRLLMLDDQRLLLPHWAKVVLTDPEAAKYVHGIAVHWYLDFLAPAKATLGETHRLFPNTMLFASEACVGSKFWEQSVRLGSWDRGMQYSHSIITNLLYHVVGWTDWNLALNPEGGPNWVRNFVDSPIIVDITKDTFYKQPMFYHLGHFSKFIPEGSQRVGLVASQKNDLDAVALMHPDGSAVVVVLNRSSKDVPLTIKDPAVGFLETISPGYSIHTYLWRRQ
In short: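 Normal human glucocerebrosidase (0.2 nM) with blue fluorogenic substrate (80 uM final) in citrate/phosphate pH 5.9 with 10mM sodium taurocholate, 0.01% tween-20; 40 min RT, NaOH/glycine stop; fluorescence Ex 365/Em 440; AC50 from a titration from 0.6 nM upwards.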

[2] = AP1 Signaling Pathway (AID 357); details: ME-180 AP-1-bla reporter, EGF-induced, beta-lactamase ratio, 5 h; at 7.69 µM (top of the series) unless noted;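 also: ME-180 reporter cells stimulated with EGF at its EC50 level; % is scaled to controls: 0 for no effect and ±100 for the full control effect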
In short: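 Cells are seeded overnight, exposed to compound titrations and an EC50 level of EGF for 5 hours at 37 °C, then loaded with CCF4 dye for 2.5 hours. Beta-lactamase activity under the AP-1 element is read as a blue/green ratio.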

[3] = NFAT Signaling Pathway (AID 444); details: Jurkat NFAT-bla M1, carbachol, beta-lactamase ratio, 5 h; at 7.69 µM (top of the series) unless noted;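 also: carbachol stimulus at about its EC50 of 1 µM final; % is scaled to controls: 0 for no effect and ±100 for the full control effect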
In short: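 Jurkat cells with NFAT-driven β-lactamase reporter and co-expressed M1 receptor, stimulated with carbachol (final 1 uM, ~EC50), compound titration, 5 h at 37 °C. CCF4 loaded 1 h at RT; 460/530 nm ratio gave %activity and AC50.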

[4] = Stat Signaling Pathway (AID 446); details: ME-180 SIE beta-lactamase reporter, IL-6 stimulated, 5 h; at 7.69 µM (top of the series) unless noted;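 also: ME-180 cervical cancer cells given 40 pM IL-6 alongside compound; SIE-controlled beta-lactamase reporter measured as 460/530 nm FRET emission ratio; % is scaled to controls: 0 for no effect and ±100 for the full control effect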
In short: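 Emission at 460 and 530 nm (excitation 405 nm) reports SIE-controlled beta-lactamase in ME-180 cells. Cells received compound with 40 pM IL-6 for 5 hrs at 37 C; data scaled between 300 pM IL-6 and 125 nM JAK-inhibitor controls.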

[5] = target: Glucocorticoid receptor (Homo sapiens) (UniProt P04150); assay: GR-GFP Redistribution (AID 450;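 active = compounds whose dose series gives a full or clear partial fitted curve of increased nuclear translocation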; also: potency is read from the fitted curve at half-maximal effect); details: U2OS GR-GFP nuclear translocation, laser cytometry, 2 h
Glucocorticoid receptor (Homo sapiens), sequence (P04150 whole entry, looked up, the tested form may be a part): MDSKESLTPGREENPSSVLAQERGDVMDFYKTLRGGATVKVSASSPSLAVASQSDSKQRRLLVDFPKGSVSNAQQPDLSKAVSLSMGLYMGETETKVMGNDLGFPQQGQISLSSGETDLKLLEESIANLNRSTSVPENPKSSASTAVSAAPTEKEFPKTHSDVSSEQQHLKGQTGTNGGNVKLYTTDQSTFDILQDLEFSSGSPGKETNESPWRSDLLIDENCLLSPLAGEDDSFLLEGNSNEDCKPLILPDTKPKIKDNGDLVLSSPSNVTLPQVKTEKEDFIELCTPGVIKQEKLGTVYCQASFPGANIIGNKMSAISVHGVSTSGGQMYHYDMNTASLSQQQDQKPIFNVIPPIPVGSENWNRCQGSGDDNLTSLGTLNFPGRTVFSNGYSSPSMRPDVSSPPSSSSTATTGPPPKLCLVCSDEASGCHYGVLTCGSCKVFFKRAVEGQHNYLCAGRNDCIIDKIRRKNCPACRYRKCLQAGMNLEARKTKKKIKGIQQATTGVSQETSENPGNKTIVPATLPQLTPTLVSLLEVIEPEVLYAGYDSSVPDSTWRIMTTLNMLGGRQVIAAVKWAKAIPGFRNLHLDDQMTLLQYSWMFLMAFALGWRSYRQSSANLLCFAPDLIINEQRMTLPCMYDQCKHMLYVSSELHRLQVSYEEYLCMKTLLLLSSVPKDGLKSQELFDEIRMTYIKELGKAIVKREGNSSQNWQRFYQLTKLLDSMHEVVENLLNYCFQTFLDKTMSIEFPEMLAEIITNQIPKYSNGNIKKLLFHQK

[6] = target: Glucocorticoid receptor (Homo sapiens) (UniProt P04150); assay: GR-EFC Redistribution (AID 451; calls by dose curve; also: potency is read from the fitted curve at half-maximal effect); details: CHO-K1 GR-EFC translocation, beta-gal luminescence, 2 h
In short: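 CHO-K1 cells expressing nuclear EA and GR-ED fragments of b-gal; compounds titrated up to 46 uM final, 2 h at 37 C. GR nuclear translocation read as complemented b-gal luminescence after 1 h RT detection.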

[7] = target: Mitogen-activated protein kinase 10 (Mus musculus) (UniProt Q61831); assay: JNK3 AlphaScreen Assay (AID 530); details: JNK3 lysate, c-Jun phosphorylation; series mostly up to 11.4 µM;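 also: kinase came from lysate of stimulated human HepG2 cells; signal reports phosphorylation of biotinylated GST-cJun 1-79 at Ser73 with 10 µM ATP; % is scaled to controls: 0 for no effect and ±100 for the full control effect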
In short: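 HepG2 lysate (IL-1b/TNFa pre-activated) + biotin-GST-cJun 1-79 + anti-pSer73 cJun; cpd titration, 15 min RT; ATP 10 uM start; Tris pH 7.6, MgCl2, DTT, vanadate; beads in EDTA buffer; AlphaScreen.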

[8] = target: 3',5'-cyclic-AMP phosphodiesterase 4B (Homo sapiens) (UniProt Q07343); assay: qHTS Assay for Inhibitors of PDE-IV (AID 607; active = well fitted activation curve with a large enough effect in the main read-out, with a control signal flat, not every such curve was filed as active; also: % of control where 0% means no effect); details: HEK293 ACTOne CNG channel cells, membrane potential fluorescence; series mostly up to 22.9 µM
3',5'-cyclic-AMP phosphodiesterase 4B (Homo sapiens), sequence (Q07343 whole entry, looked up): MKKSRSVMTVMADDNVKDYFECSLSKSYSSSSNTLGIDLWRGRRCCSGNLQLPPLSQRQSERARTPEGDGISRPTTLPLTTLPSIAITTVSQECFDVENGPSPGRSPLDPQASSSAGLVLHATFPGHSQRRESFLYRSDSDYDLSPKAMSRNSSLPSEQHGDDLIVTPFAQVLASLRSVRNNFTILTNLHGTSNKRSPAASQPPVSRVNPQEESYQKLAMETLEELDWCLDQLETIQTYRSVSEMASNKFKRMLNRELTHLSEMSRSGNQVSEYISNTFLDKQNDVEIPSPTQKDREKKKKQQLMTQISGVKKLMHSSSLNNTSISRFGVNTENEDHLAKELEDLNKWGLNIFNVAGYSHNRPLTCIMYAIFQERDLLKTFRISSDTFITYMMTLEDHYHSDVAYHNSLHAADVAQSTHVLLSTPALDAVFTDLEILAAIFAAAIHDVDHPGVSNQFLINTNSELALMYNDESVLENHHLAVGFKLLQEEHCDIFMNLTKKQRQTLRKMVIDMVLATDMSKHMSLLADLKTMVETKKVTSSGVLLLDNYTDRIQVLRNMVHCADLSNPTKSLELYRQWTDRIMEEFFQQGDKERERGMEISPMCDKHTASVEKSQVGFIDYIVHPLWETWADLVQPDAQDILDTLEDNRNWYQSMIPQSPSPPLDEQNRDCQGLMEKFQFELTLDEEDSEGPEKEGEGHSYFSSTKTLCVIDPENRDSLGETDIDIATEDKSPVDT
In short: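 The readout is membrane depolarisation from a cAMP-sensing CNG channel, detected with a potential dye at ex 535/em 590. Cells were HEK293-derived (endogenous PDE-IV) at 1000 cells/well, titrated up to 22.9 uM final.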

[9] = qHTS Assay for Identification of Small Molecule Agonists for Hypoxia Response Element Signaling Pathway (AID 914; active = well fitted activation curve with a large enough effect in the signal ratio, with a control signal flat, not every such curve was filed as active; the % refers to the signal ratio; also: % of control where 0% means no effect); details: ME-180 (cervical carcinoma) HRE-bla reporter, beta-lactamase ratio, CoCl2, 17 h; activation: active compounds read high
In short: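 HRE-bla ME-180 assay for agonist-like enhancement of an EC50 CoCl2 stimulus: 17 h at 37 degrees Celsius, CCF4 for 2.5 h, ratiometric 460/530 nm signal converted to %Activity and fitted to AC50.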

CCN1CCC(O)([C@H](C(=O)O)c2ccccc2)CC1
inactive: Potency [1] > 11.4 µM | activity change, negative = inhibition [2] -5.97% | activity change, negative = inhibition [3] 16.2% | activity, negative = inhibition [4] 16.9% | Potency [5] > 46 µM | Potency [6] > 9.22 µM | Potency [7] | Potency [8] | activation [9] -12.7%

Cc1cc(=O)oc2cc(O)c(CN(C)CC(=O)O)cc12
inactive: Potency [1] > 11.4 µM | activity change, negative = inhibition [2] 8.78% | activity change, negative = inhibition [3] 10.9% | activity, negative = inhibition [4] -5.54% | Potency [5] > 46 µM | Potency [6] > 9.22 µM | Potency [7] | Potency [8] | activation [9] 2.1%

NCCC1([N+](=O)[O-])CCNCC1
inactive: Potency [1] > 11.4 µM | activity change, negative = inhibition [2] 2% | activity change, negative = inhibition [3] 12.9% | activity, negative = inhibition [4] -18.7% | Potency [5] > 46 µM | Potency [6] > 9.22 µM | Potency [7] | Potency [8] | activation [9] 13.3%

CC(C)(CO)N1CCN(C(=S)Nc2ccccc2)CC1
inactive: Potency [1] > 11.4 µM | activity change, negative = inhibition [2] 7.77% | activity change, negative = inhibition [3] 17.5% | activity, negative = inhibition [4] -2.59% | Potency [5] > 46 µM | Potency [6] > 9.22 µM | Potency [7] | Potency [8] | activation [9] 10%

O=C(O)C[C@H](Sc1ccccc1)c1ccccc1
inactive: Potency [1] > 11.4 µM | activity change, negative = inhibition [2] 7.59% | activity change, negative = inhibition [3] 8.06% | activity, negative = inhibition [4] -24.9% | Potency [5] > 46 µM | Potency [6] > 9.22 µM | Potency [7] | Potency [8] | activation [9] -1.84%

Cc1cc(CN2CCCCC2)c(O)c(CN2CCCCC2)c1
inactive: Potency [1] > 11.4 µM | activity change, negative = inhibition [2] 25.8% | activity change, negative = inhibition [3] -21.4% | activity, negative = inhibition [4] -1.32% | Potency [5] > 46 µM | Potency [6] > 9.22 µM | Potency [7] | Potency [8] | activation [9] 2.92%

O=C(O)[C@@H](Br)[C@@H](Br)c1ccccc1[N+](=O)[O-]
inactive: Potency [1] > 11.4 µM | activity change, negative = inhibition [2] 3.89% | activity change, negative = inhibition [3] 10.2% | activity, negative = inhibition [4] -0.793% | Potency [5] > 46 µM | Potency [6] > 9.22 µM | Potency [7] | Potency [8] | activation [9] 6.66%

Cc1cc(=O)[nH]c2cc3oc4ccccc4c3cc12
inactive: Potency [1] > 11.4 µM | activity change, negative = inhibition [2] 6.73% | activity change, negative = inhibition [3] 8.67% | activity, negative = inhibition [4] -1.36% | Potency [5] > 46 µM | Potency [6] > 9.22 µM | Potency [7] | Potency [8] | activation [9] -6.85%

O=c1[nH][nH]c(=S)c(=O)[nH]1
inactive: Potency [1] > 11.4 µM | activity change, negative = inhibition [2] -2.98% | activity change, negative = inhibition [3] 12.7% | activity, negative = inhibition [4] 3.19% | Potency [5] > 46 µM | Potency [6] > 9.22 µM | Potency [7] | Potency [8] | activation [9] 5.24%

c1ccc(-c2cnc(-c3ccc(-c4ncc(-c5ccccc5)o4)cc3)o2)cc1
inactive: Potency [1] > 11.4 µM | activity change, negative = inhibition [2] -0.667% | activity change, negative = inhibition [3] 14.2% | activity, negative = inhibition [4] -0.742% | Potency [5] > 46 µM | Potency [6] > 9.22 µM | Potency [7] | Potency [8] | activation [9] 15%

CSc1nc(C)cc(Nc2ccc(O)c(CN3CCCCC3)c2)n1
inactive: Potency [1] > 11.4 µM | activity change, negative = inhibition [2] -6.95% | activity change, negative = inhibition [3] -16.1% | activity, negative = inhibition [4] 2.99% | Potency [5] > 46 µM | Potency [6] > 9.22 µM | Potency [7] | Potency [8] | activation [9] 4.77%

O=C(O)c1cccc(N=Nc2c(S(=O)(=O)O)ccc3c2C(=O)c2ccccc2C3=O)c1O
inactive: Potency [1] > 11.4 µM | activity change, negative = inhibition [2] 9.86% | activity change, negative = inhibition [3] -3.54% | activity, negative = inhibition [4] -9.02% | Potency [5] > 46 µM | Potency [6] > 9.22 µM | Potency [8]

O=S(=O)(O)c1ccc2c(N=Nc3cccc4ccccc34)c(O)c(S(=O)(=O)O)cc2c1
inactive: Potency [1] > 11.4 µM | activity change, negative = inhibition [2] -5.27% | activity change, negative = inhibition [3] -7.38% | activity, negative = inhibition [4] -0.528% | Potency [5] > 46 µM | Potency [6] > 9.22 µM | Potency [8]
